Assay outcomes deposited in PubChem BioAssay by National Center for Advancing Translational Sciences (NCATS).
Pf growth 48h: Primary qHTS for delayed death inhibitors of the malarial parasite plastid, 48 hour incubation; P. falciparum luciferase growth in erythrocytes, 48 h; Potency, µM (top dose mostly 28.7 µM), usual class: inhibitors; 5.9% of 310,000 active; AID 504832, 2011
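Erythrocytes infected with P. falciparum carrying an integrated firefly luciferase reporter (2% hematocrit, 0.1% parasitemia final) were exposed to compounds in RPMI 1640 with 0.5% Albumax at 37 C, 5% CO2. Growth inhibition was scored as reduced luminescence.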
SARS PLP yeast: qHTS of Yeast-based Assay for SARS-CoV PLP; S. cerevisiae expressing SARS-CoV PLpro, growth rescue; Potency, µM (doses to about 32.9 µM), usual class: activators; 0.19% of 330,000 active; calls by dose curve; also: nearly all actives have a fitted effect of over 55% in size
Pf growth 96h: Primary qHTS for delayed death inhibitors of the malarial parasite plastid, 96 hour incubation; P. falciparum luciferase reporter growth, 96 h; Potency, µM (series often up to 28.7 µM), hits mostly inhibitors; 6.9% of 320,000 active
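96 h incubation, 37 C, 5% CO2, of luciferase-reporter P. falciparum-infected RBCs (2% hematocrit, 0.05% parasitemia final) with test compounds; endpoint luminescence.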
AmpC inh no detg: qHTS Inhibitors of AmpC Beta-Lactamase (assay without detergent); P00811; AmpC nitrocefin hydrolysis, absorbance 480 nm, 0.0001% Triton; Potency, µM (highest dose often 57.1 µM), hits mostly inhibitors; 0.52% of 330,000 active; AID 485341, 2010; also: nearly all actives have a fitted effect of over 20% in size
Target sequence (P00811 whole entry, looked up): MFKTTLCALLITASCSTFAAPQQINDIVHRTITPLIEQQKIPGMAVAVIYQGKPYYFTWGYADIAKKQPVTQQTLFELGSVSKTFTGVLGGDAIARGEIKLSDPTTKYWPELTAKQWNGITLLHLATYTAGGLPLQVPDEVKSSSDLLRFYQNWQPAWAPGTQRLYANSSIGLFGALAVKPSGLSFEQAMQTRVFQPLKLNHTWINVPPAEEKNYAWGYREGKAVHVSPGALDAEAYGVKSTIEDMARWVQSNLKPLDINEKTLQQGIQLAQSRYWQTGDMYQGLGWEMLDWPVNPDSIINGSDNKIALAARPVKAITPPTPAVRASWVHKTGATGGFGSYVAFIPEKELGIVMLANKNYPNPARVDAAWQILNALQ
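AmpC (5.3 nM in the dispensed reagent) in 20 mM phosphate pH 7.0 with 0.01% (detergent screen) or 0.0001% Triton X-100 was preincubated with compounds for 15 min at room temperature. Nitrocefin was then added from an 800 uM solution, and hydrolysis was followed at 480 nm.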
AmpC detergent: qHTS Inhibitors of AmpC Beta-Lactamase (assay with detergent); AID 485294, 2010; Potency, µM (top dose mostly 114 µM), hits mostly inhibitors; AmpC hydrolysis of nitrocefin, absorbance 480 nm, 0.01% Triton; 0.041% of 370,000 active; P00811; also: nearly all actives have a fitted effect of over 25% in size
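20 mM phosphate pH 7.0 + 0.01% (detergent screen) or 0.0001% Triton X-100; 5.3 nM AmpC reagent; cpd preinc 15 min RT; nitrocefin (800 uM stock) to start; A480 q20 s × 4 min; Activity was normalised to no-enzyme and no-compound control wells.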
Sm TGR inh: qHTS Assay for the Inhibitors of Schistosoma Mansoni Peroxiredoxins. Schistosoma mansoni thioredoxin glutathione reductase (TGR), Q962Y6. purified TGR, DTNB reduction, TNB absorbance 405 nm. Potency, µM (titrated, usually from 114 µM), usual class: inhibitors. 3% of 360,000 active. AID 485364, 2010; also: nearly all actives have a fitted effect of over 60% in size
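First, TGR (20 nM dispensed) and NADPH were mixed with compound. Second, a 15 min room-temperature incubation followed. Third, further NADPH and then DTNB were added to start the reaction. Finally, TNB absorbance was monitored kinetically.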
Large screens that a line does not name were inactive. In the library only some 12% were active in any assay of this set; here they are far more common. Unless noted, calls follow the shape of the dose curve; as a rule, active = well fitted curve in the direction sought with a large enough effect; inconclusive = small, poorly fitted or top-dose-only effect, or another doubt; inactive = no such curve, though single readings can be large; an effect the other way counts as inactive or inconclusive.

COC(=O)C(NC(=O)c1ccc(Cl)cc1)(Nc1nc(C)cs1)C(F)(F)F (stereo not drawn)	Pf growth 96h inconclusive
O=C(/C=C/c1ccco1)NC(=S)NNC(=O)c1ccco1	Sm TGR inh 40µM
O=C1c2ccccc2C2=Nc3ccccc3SC(c3ccc(Cl)cc3)C12 (stereo not drawn)	Pf growth 48h 0.52µM
Cc1noc2ncnc(Oc3ccccc3)c12	none
COC(=O)[C@@]1(Cc2ccc(F)cc2)[C@H]2c3cc(C(=O)N(C)C)[nH]c3C[C@H]2CN1C(=O)c1ccccc1	Pf growth 48h 13.1µM, Pf growth 96h 13.1µM, AmpC detergent inconclusive
Cc1ccc(OCC(O)Cn2c3ccccc3c3ccccc32)cc1 (stereo not drawn)	Pf growth 48h 9.28µM, Pf growth 96h inconclusive
COc1ccc(S(=O)(=O)N2CCN(C(=O)c3ccc(C)o3)CC2)cc1	Pf growth 48h inconclusive, Pf growth 96h inconclusive
CC(Oc1ccc(Br)cc1)C(=O)Nc1nc(-c2ccccn2)cs1 (stereo not drawn)	Pf growth 48h 7.4µM, Pf growth 96h 3.7µM
COc1ccc(Cc2nc3ccc(C(=O)N4CCCCC4CCO)cc3o2)cc1 (stereo not drawn)	Pf growth 96h 7.4µM
Cc1c(NC(=O)CSc2nnc3c4ccccc4n(CCc4ccccc4)c3n2)c(=O)n(-c2ccccc2)n1C	none
Cc1ccc(NC(=O)c2sc3nc(CCl)[nH]c(=O)c3c2C)c(C)c1	Pf growth 48h inconclusive, Pf growth 96h inconclusive, Sm TGR inh 20µM
Cn1c(=NC(=O)c2ccc(S(=O)(=O)N3CCCc4ccccc43)cc2)sc2cc(S(C)(=O)=O)ccc21	Pf growth 48h inconclusive, SARS PLP yeast inconclusive, Pf growth 96h inconclusive
O=C(COC(=O)c1ccc(S(=O)(=O)N2CCCCCC2)cc1)NCc1ccc(Cl)cc1	none
COC(=O)c1ccc(NC(=O)[C@H](C)NC(N)=O)cc1	none
CCOC(=O)c1c(C)oc2c1cc(NS(=O)(=O)c1ccc(C)cc1)c1ccccc12	none (no result: Pf growth 48h, SARS PLP yeast, Pf growth 96h, AmpC inh no detg)
Cc1cc(Cl)ccc1NS(=O)(=O)c1cc2[nH]c(=O)c(=O)[nH]c2cc1C	none (no result: Pf growth 48h, SARS PLP yeast, Pf growth 96h, AmpC inh no detg)
Cc1ccc(C(=O)N2CCC3(CC2)Oc2ccc(Cl)cc2C(=O)C32CC(c3ccccc3)=NO2)s1 (stereo not drawn)	Pf growth 48h inconclusive, Pf growth 96h inconclusive
CC12CCC(C(=O)N3CCN(C(c4ccccc4)c4ccccc4)CC3)(OC1=O)C2(C)C (stereo not drawn)	Pf growth 96h 1.7µM, AmpC detergent inconclusive (no result: Pf growth 48h)
Cc1ccc(C)c(N2CCN(C(=O)CCS(=O)(=O)c3cccc4nonc34)CC2)c1	Pf growth 48h inconclusive, Sm TGR inh 35.5µM
CC1(C)CC(=O)c2cc(OCC(=O)N3CCOCC3)ccc2O1	none
CCC(=O)Nc1ccc(S(=O)(=O)Nc2c(C)nc3nc[nH]n3c2=O)cc1	Pf growth 96h 10µM
Cc1cc(C(=O)NNC(=O)/C=C/c2ccco2)c(C)o1	Pf growth 48h inconclusive, AmpC detergent inconclusive, Sm TGR inh 2.8µM
COc1ccc(N(C)S(=O)(=O)c2cccc(C(=O)Nc3ccc(-n4cnnn4)cc3)c2)cc1	Pf growth 48h 10.4µM, Pf growth 96h inconclusive
CCOCc1cnc(C)nc1NCC(=O)c1c(C)[nH]c2ccccc12	Pf growth 48h 2.08µM, Pf growth 96h 1.65µM
CCC(=O)N1CCc2cc(S(=O)(=O)CCC(=O)NC3CCCCC3)ccc21	Pf growth 96h 2.6µM
CCOC(=O)COc1ccc2c(c1)C(=O)CC(C)(c1cccnc1)O2 (stereo not drawn)	Pf growth 96h 2.1µM
CC(C)(C)c1cc(C(c2cccnc2)N2CCN(CCO)CC2)cc(C(C)(C)C)c1O (stereo not drawn)	AmpC detergent inconclusive, Sm TGR inh 0.447µM (no result: Pf growth 48h)
NS(=O)(=O)c1ccc(NC(=S)Nc2ccc(F)c(F)c2)cc1	Sm TGR inh 25µM
Cc1ccc(-c2cc(C(=O)N/N=C/c3ccoc3)c3ccccc3n2)cc1	SARS PLP yeast inconclusive, Pf growth 96h 9.28µM, AmpC detergent inconclusive
COc1ccc([C@]23Cc4ccccc4C(O2)C2=C(CCCC2=O)O3)cc1	Pf growth 48h inconclusive, Pf growth 96h 1.51µM
COc1ccc(CNS(=O)(=O)c2ccc(F)c(C(=O)Nc3ccccc3OC)c2)cc1	Pf growth 96h 2.33µM
COc1cccc(NC(=O)Nc2cc(-c3cn4cccnc4n3)ccc2C)c1	none (no result: Pf growth 48h, SARS PLP yeast, Pf growth 96h, AmpC inh no detg)
CCOC(=O)c1c(C)oc2ncnc(Nc3ccc(OC)c(OC)c3)c12	none (no result: Pf growth 48h, SARS PLP yeast, Pf growth 96h, AmpC inh no detg)
CC(C)NC(=S)N(C)C1(c2ccccc2Cl)CCCCC1=O (stereo not drawn)	none
Cc1ccc(S(=O)(=O)N2CCN(C(=O)c3c(C)nn(-c4ccccc4)c3Cl)CC2)cc1	Pf growth 48h inconclusive, Pf growth 96h inconclusive
CCOc1cc(C(=O)NC2CC(C)(C)NC(C)(C)C2)cc(OCC)c1OCC	none
COc1ccc(/C=C/C(=O)O)cc1S(=O)(=O)N1CCCCC1	none
CC(Oc1ccccc1)C(=O)Nc1nnc(C2CCCCC2)s1 (stereo not drawn)	Pf growth 96h 0.0029µM
CCN(Cc1ccccc1)c1ncnc2c1nnn2C	none (no result: Pf growth 48h, SARS PLP yeast, Pf growth 96h, AmpC inh no detg)
COc1cc(NS(=O)(=O)c2ccc(NC(=O)c3ccco3)cc2)nc(OC)n1	Pf growth 96h inconclusive, AmpC detergent inconclusive
COc1ccc(NC(=O)CN2C(=O)N(C)Cc3ccccc32)c(C)c1	Pf growth 96h 15µM, AmpC detergent inconclusive
Cc1c(CCC(=O)O)c(=O)oc2cc3occ(-c4ccc(F)cc4)c3cc12	none (no result: Pf growth 96h)
COC(=O)CSC1=NS(=O)(=O)c2ccccc21	Sm TGR inh 2.51µM
O=C(CSc1ncccn1)NC(=O)c1ccccc1	none
O=C(CCn1c(=S)[nH]c2cc3c(cc2c1=O)OCO3)NCc1cccc(Cl)c1	Pf growth 96h inconclusive
O=C(NCC1CCCO1)c1cc2nc(-c3ccco3)cc(C(F)(F)Cl)n2n1 (stereo not drawn)	AmpC detergent inconclusive, Sm TGR inh 44.7µM
CCn1c(SCC(N)=O)nnc1-c1ccco1	none
NC(=O)c1nsc(C(=O)N(c2ccccc2)C(C(=O)NC2CCCCC2)c2ccc(O)cc2)c1N (stereo not drawn)	Pf growth 48h inconclusive, Pf growth 96h 10.4µM, Sm TGR inh inconclusive
CCOc1ccc(CCNC(=O)c2cnc3sc(N4CCCCC4)nn3c2=O)cc1	none (no result: Pf growth 48h, SARS PLP yeast, Pf growth 96h, AmpC inh no detg)
CCOc1ccccc1C(=O)N[C@H](C(=O)Nc1ccc(OC)c(S(=O)(=O)N2CCOCC2)c1)C(C)C	Pf growth 48h 13.1µM, Pf growth 96h inconclusive, AmpC detergent inconclusive
COc1cc2c(-c3ccc(O)cc3)nc3c(c(C)nn3-c3ccccc3)c2cc1OC	Pf growth 48h 15µM
